# Results from PubChem BioAssay (Tox21).
# Records with an inconclusive call do not appear. A call without a number means that no potency is given here. Calls of active or inactive are those of the source. The call rests on the fitted dose curve; in most records, active means well fitted activation curve with a large enough effect in the signal ratio in the repeat runs (not every such curve was filed as active); inconclusive means weak or mixed curves; inactive means flat fitted curve, though single readings scatter; the % refers to the signal ratio.
# Assay: p53 small molecule agonists, cell-based qHTS assay (AID 1963582)
# Settings: HCT-116 p53RE-bla reporter, beta-lactamase FRET ratio, 16 h; series mostly up to 66 µM
# Source text: National Center for Advancing Translational Sciences [NCATS]
# Division of Preclinical Innovation [DPI]
# U.S. Environmental Protection Agency [EPA]
# National Institutes of Environmental Health Sciences [NIEHS]
# National Toxicology Program [NTP]
# U.S. Food and Drug Administration [FDA]
# p53, a tumor suppressor protein, is activated following cellular insult, including DNA damage and other cellular stresses. The activation of p53 regulates cell fate by inducing DNA repair, cell cycle arrest, apoptosis, or cellular senescence. The activation of p53, therefore, is a good indicator of DNA damage and other cellular stresses. […] The activation of the reporter gene under culture conditions can be detected by fluorescence intensity. This cell line was used to screen the Tox21 10K compound library in a 1536-well plate format and to identify agonists that activate the p53 signaling pathway.
# Tox21 Assay Protocol Summary:
# The p53RE-bla cells were dispensed at 4,000 cells/5 ul/well in 1536-well black wall/clear bottom plates using a Multidrop dispenser. After the assay plates were incubated at a 37 C/5% CO2 incubator for 5 hours, 23 nL of compounds dissolved in DMSO, positive controls or DMSO only was transferred to the assay plate by a pin tool. The plates were incubated at 37 C for 16 hours. After 1 uL of LiveBLAzerTM B/G FRET substrate was added using a Flying Reagent Dispenser, the plates were incubated at room temperature for 2 hours, and fluorescence intensity was measured by an Envision plate reader.
row,SMILES,Potency
1,CCN(CC)C(=O)/C(Cl)=C(\C)OP(=O)(OC)OC,inactive
2,O=C(O)C(Br)Br,inactive
3,CC(C)(O)C(Cl)(Cl)Cl,inactive
4,CN(C)CCO,inactive
5,O=[N+]([O-])c1ccc(CBr)cc1,inactive
6,Cl[C@H]1OCCO[C@@H]1Cl,inactive
7,Clc1ccc(C2(Cn3cncn3)OCCO2)c(Cl)c1,inactive
8,c1ccc2c(c1)-c1cccc3cccc-2c13,inactive
9,C=CC(=O)OCC(C)C,inactive
10,CCCCCCCCCCCCCl,inactive
11,Cc1ccc(N)cc1C,inactive
12,O=C=NC1CCCCC1,inactive
13,O=c1[nH]c(=O)[nH]c(=O)[nH]1,inactive
14,C/C=C/c1ccc2c(c1)OCO2,inactive
15,COc1cc(OC)nc(Oc2cccc(Oc3nc(OC)cc(OC)n3)c2C(=O)O)n1,inactive
16,CCCC[n+]1cccc(C)c1,inactive
17,COC[C@H](C)N(C(=O)CCl)c1c(C)csc1C,inactive
18,C=CCBr,inactive
19,O=C(Nc1ccc(Br)cc1)c1cc(Br)cc(Br)c1O,inactive
20,CN(C)[C@@H]1C(=O)C(C(N)=O)=C(O)[C@@]2(O)C(=O)C3=C(O)c4c(O)cccc4[C@@](C)(O)[C@H]3C[C@@H]12,inactive

row,SMILES,Potency
1,Nc1cc(Cl)cc(C(=O)O)c1Cl,inactive
2,CCOC(=O)C(c1c(O)c2ccccc2oc1=O)c1c(O)c2ccccc2oc1=O,inactive
3,CCOC(=O)c1ccccc1C(=O)OCC,inactive
4,Oc1ccc(Cl)c(Cl)c1,inactive
5,Cc1ccccc1[N+](=O)[O-],inactive
6,c1ccc(Nc2ccc3ccccc3c2)cc1,inactive
7,Nc1cccc2ccccc12,inactive
8,CS(=O)(=O)Cl,inactive
9,O=C(O)C(F)(F)C(F)(F)C(F)(F)C(F)(F)C(F)(F)C(F)(F)F,inactive
10,Brc1ccc(Br)cc1,inactive
11,CC1=C(C(=O)Nc2ccccc2)SCCO1,inactive
12,Clc1ccc(C(c2ccc(Cl)cc2)C(Cl)Cl)cc1,inactive
13,CCCC[N+]1(C)CCCC1,inactive
14,c1cc2c3c(cccc3c1)CC2,inactive
15,COP(=O)(O)OC,inactive
16,CC(=O)C(C)(C)C,inactive
17,O=C(O)c1nc(Cl)ccc1Cl,inactive
18,ClC1(Cl)C2(Cl)C3(Cl)C4(Cl)C(Cl)(Cl)C5(Cl)C3(Cl)C1(Cl)C5(Cl)C24Cl (stereo not given),inactive
19,O=[N+]([O-])CCO,inactive
20,CCc1cccc(C)c1N(C(=O)CCl)C(C)COC (stereo not given),inactive
